# Source: the supplement of paper PMC10681739
# Biological target: T1, ETS1 (UniProt P14921)
# T1 sequence: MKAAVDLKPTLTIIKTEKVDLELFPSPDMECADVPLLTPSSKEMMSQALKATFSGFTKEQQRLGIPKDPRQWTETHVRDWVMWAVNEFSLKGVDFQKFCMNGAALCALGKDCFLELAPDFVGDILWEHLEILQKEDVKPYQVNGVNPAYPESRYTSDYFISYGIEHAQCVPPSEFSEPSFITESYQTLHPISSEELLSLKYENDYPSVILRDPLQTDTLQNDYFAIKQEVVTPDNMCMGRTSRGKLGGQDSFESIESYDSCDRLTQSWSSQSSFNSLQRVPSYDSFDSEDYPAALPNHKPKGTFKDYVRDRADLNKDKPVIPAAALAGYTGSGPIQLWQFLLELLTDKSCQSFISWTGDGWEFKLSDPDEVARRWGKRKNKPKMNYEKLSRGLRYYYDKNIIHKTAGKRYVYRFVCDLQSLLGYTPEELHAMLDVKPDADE
# Experiment: ETS1 binding intensity (PBM fluorescence) in presence of RUNX1, normalised to ETS1-only experiment (arbitrary fluorescence units); higher = stronger binding
# Details: ETS1 concentration 1 nM; RUNX1 concentration 25 nM
# Method: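 Cooperative genomic-context PBM: 36-bp genomic probes with neighbouring ETS1 and RUNX1 sites, double-stranded on Agilent 4x180k arrays. Full-length recombinant human ETS1 (1 nM) was incubated alone or with RUNX1 (25 nM) and detected with anti-ETS1 antibody plus Alexa488 secondary. Value is the median fluorescence intensity over 4 replicate spots; the ETS1+RUNX1 data were normalised to the ETS1-only data using probes without RUNX1 sites. The 36-bp variable region sits on the array probe with constant linker/primer flanks that are not printed.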
row,Sequence,ETS1 binding intensity
1,GCTTGCTCCCACAGGAAACCGCAGGCTTCGGGCACA,9810
2,GACATGCTCCGGAAGCTTGAGGTTTTAACGTTAAGG,5030
3,GGATGAACAGGAAGCTAAAGTAAATACCACAGTGAC,3860
4,ACAGTCGCACCGGAAGCTGCCCGCGGTGTTGACACA,11300
5,CTGAGCCGGGACCGGAAGCCGCACCGCCCCCCGCGC,21700
6,GCACAGGCCGGAAGGAAAAGGGTTGTGGGGCTCATT,1180
7,AGTTGCTAAGGAAATGACTGCCCGCAGCGCCTGGCC,929
8,TCCCACATCCTGTGCTCGTGCAGTGGTTAGGCTCAA,608
9,CAGAGAGCGGACTTCCGCGACGCGGGTAAGCCGGGC,368
10,GAACCCCAAGTTCCGGCTGGCACTGCGGCGGAGCCT,299
11,GTGCAGGCCGGAAGGAAAAGGGTTGTGGGGCTCATT,1420
12,ATCACAAGCAGAGGATGTGGTTAGTGTTTCGTTCCA,5580
13,CTCTGAACTTCCTCTCTTTTAACCACAACTTACTAC,1420
14,GGACAAAACATCATAGGAAGTGGGTTTTGGGGTGAG,2950
15,CGAAGCCGGAAATGCTGAGTGTGCGGGGCCGAACGT,4980
16,AACACTATTTCCTTTCTTGCTGCCCACATTTTAACA,447
17,TTTGTCATATCAACAGGATGTGGTTCTCCCCTGGTT,10700
18,CCGAAGAGGAAGCTCCACAGGACCTCCGCGGTCAGC,1000
19,GCAGGGACCGGAAGTCCATGGCTCTGCCGCAACCCT,13700
20,GAGGCCGAAAGGAAGTTTGAGGTTAAGCACAAGATG,1900

row,Sequence,ETS1 binding intensity
1,CCAAAAACCCCAGGAGGATGTGGTGAGGAGGGAAGG,2590
2,AACCCGGAAGTGGACACGGAGCTCGGCTGCGGCTCC,2240
3,CGGCATCTGACAGGATGTGGGCAGGGAGAGAGAGAC,9220
4,GTTGTGCTCTTTCCTGCTTCCCGCAGTTTTTTAGTT,921
5,GAAATCACATCCTTTTGCAAAACCACAGGTGTTTTG,1500
6,AACATCCTGTGTAAAGAGAATTGAATGTGGTTTTCT,1360
7,CAGCAAGCGTCCAGGAAGTGTGTGGGGGAGGTGTGG,1920
8,GCACTTCCGGAGCCGGGCGTCTACAGACCGCGGCCA,1050
9,GCAGAAGGAAGTGTGGCTTGGCGCGGTGGCTCACAC,405
10,CAGAAACATCCCTCCTGCCGCCGCTTTGTGGTACCA,526
11,CGAAGGAGGAAGCTGCACAGGGTGTCTGTGGCTGGC,428
12,GCTTTTCCGCTCCCAGAGTGCCCCGCCCACAGTTCA,426
13,TACGGGAACTTCCTTTTCTTGTGGTGTGGCCGGGTC,853
14,ACCCAGGAGGCGGAAGTTGTGGTGAGCCGAGATCGC,11600
15,GTAAACTAGCTCTTCCGGTCTGTGGCCCTCACAGGA,3250
16,CCGTACTTCCGCTTTACTCAGATTTTGGACCGCGGG,1780
17,AGATTTTGTCTTCCTGTTGTGGCAACATCTGTAGAA,406
18,GTTTCAGTATTTCCTGGTGCGGCGTACCACACCTAC,566
19,AGGCTGTGGCGGAAGTGGTCGCGTTACCGCTTGTTT,12100
20,GAGAGAGGCAGGAAGTGTTGTGGTTATTGTTTGAGC,24200
